Growth inhibition, inhibition and outcome data for 20 compounds are collected here from PubChem BioAssay.

Assay [1] can be described thus: antimalarial activity against Dd2 strain (AID 2302;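 active means growth inhibition above 50% at the single 2 µM test dose, taken to imply half-maximal potency below 2 µM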;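 further: 0% = DMSO untreated growth and 100% = chloroquine plus artemisinin killed control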). Conditions: P. falciparum Dd2 in RBCs, LDH growth readout, 72 h; at 2 µM; active compounds read high.
A short description of assay [2]: human hepatoma cell viability loss – ATP luminescence, cytotoxicity control for P. falciparum antimalarial project, primary screen (AID 2303;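 active means inhibition above 50%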;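 further: 0% = DMSO wells and 100% = digitonin-killed cells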). Conditions: HepG2 viability, 24-48 h, at 10 µM, active compounds read high.
Assay [3] deals with L-lactate dehydrogenase (Plasmodium falciparum (isolate CDC / Honduras)) (UniProt Q27743). The experiment in a line: PfLDH activity inhibition – cell lysate, 3D7 strain, counter-screen for P. falciparum growth inhibition project (AID 2304).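 Further: 0% = vehicle and 100% = reference inhibitor.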 Conditions: P. falciparum 3D7 crude extract, LDH APAD/NBT absorbance; at 2 µM; active compounds read high.
Sequence of L-lactate dehydrogenase (Plasmodium falciparum (isolate CDC / Honduras)) (Q27743 whole entry, looked up): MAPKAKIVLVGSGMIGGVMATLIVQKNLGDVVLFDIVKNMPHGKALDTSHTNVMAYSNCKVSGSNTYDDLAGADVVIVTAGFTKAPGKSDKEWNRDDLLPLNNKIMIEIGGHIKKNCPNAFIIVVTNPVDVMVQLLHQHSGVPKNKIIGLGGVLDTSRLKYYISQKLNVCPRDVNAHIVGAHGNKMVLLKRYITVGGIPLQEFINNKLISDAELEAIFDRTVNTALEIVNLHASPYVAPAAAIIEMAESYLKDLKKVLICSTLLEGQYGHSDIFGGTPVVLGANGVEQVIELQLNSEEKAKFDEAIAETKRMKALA
Assay [4] is described as follows: inhibition of 3D7 malaria parasite growth – strain 3D7 (AID 2306).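 Further: 0% = DMSO wells and 100% = chloroquine plus artemisinin control wells.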 Conditions: P. falciparum 3D7 erythrocytic growth, LDH absorbance, 72 h; at 2 µM; active compounds read high.
Assay [5] concerns the target Calcium-dependent protein kinase 1 (Plasmodium falciparum (isolate 3D7)) (UniProt P62344). The experiment in a line: PfCDPK1 kinase inhibitors, biochemical, TCAMS library (AID 1159585; cut-off not given, nearly all actives have IC50 up to about 0.98 µM;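 further: inhibitors leave more ATP so luminescence rises with inhibition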). Conditions: recombinant PfCDPK1, Kinase-Glo ATP depletion luminescence. A general note: Kinase-Glo reads ATP consumption through a luciferase reaction.
Assay [6] deals with Plasmodium falciparum protein kinase 6 (PK6, PF3D7_1337100) (UniProt Q8IDW1). Kind of assay: PfPK6 kinase inhibitors, biochemical, TCAMS library (AID 1159586). As to conditions: recombinant PfPK6, Kinase-Glo ATP depletion luminescence.
Sequence of Plasmodium falciparum protein kinase 6 (PK6, PF3D7_1337100) (Q8IDW1 1-305): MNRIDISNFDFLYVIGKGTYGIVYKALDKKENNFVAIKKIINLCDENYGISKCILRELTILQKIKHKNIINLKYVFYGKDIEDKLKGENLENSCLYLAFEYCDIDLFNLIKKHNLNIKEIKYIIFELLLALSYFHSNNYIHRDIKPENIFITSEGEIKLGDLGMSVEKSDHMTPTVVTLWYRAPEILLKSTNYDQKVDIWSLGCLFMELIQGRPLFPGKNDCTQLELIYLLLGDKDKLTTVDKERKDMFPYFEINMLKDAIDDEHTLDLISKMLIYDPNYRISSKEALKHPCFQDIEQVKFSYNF
Assay [7] concerns the target Protein kinase 7 (PK7), Plasmodium falciparum 3D7 (PF3D7_0213400) (UniProt Q7YTF7). Kind of assay: inhibition of Plasmodium PK7 catalytic activity – biochemical, TCAMS antimalarial set, Kinase-Glo luminescence (AID 1159587). As to conditions: recombinant PfPK7, Kinase-Glo ATP depletion luminescence.
The target in assay [8] is Calcium-dependent protein kinase 4 (Plasmodium falciparum (isolate 3D7)) (UniProt Q8IBS5). Kind of assay: PfCDPK4 kinase inhibitors, biochemical, TCAMS library (AID 1159588; cut-off not given, nearly all actives have IC50 up to about 0.91 µM). Conditions: recombinant PfCDPK4, Kinase-Glo ATP depletion luminescence.
Sequence of Calcium-dependent protein kinase 4 (Plasmodium falciparum (isolate 3D7)) (Q8IBS5 whole entry, looked up): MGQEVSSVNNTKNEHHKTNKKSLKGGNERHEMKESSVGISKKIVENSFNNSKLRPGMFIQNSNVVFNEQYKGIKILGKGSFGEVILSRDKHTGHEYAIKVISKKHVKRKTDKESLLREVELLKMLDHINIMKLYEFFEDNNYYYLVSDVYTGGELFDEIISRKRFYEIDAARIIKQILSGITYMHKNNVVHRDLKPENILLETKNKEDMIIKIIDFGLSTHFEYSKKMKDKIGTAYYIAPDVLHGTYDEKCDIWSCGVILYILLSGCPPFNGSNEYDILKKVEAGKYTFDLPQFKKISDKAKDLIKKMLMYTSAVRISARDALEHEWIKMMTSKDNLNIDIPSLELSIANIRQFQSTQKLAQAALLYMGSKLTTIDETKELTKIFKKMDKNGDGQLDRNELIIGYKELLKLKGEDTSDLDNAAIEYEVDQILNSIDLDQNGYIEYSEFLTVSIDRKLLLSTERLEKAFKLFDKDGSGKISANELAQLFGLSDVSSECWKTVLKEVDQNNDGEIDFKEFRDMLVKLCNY

Unmarked numbers belong to inactive results. For some of these results: Results with a measured potency or affinity are listed apart. Activity calls are given as the source filed them. Unless noted, how the calls were made is not given here.

Sequence of Protein kinase 7 (PK7), Plasmodium falciparum 3D7 (PF3D7_0213400) (Q7YTF7 1-343): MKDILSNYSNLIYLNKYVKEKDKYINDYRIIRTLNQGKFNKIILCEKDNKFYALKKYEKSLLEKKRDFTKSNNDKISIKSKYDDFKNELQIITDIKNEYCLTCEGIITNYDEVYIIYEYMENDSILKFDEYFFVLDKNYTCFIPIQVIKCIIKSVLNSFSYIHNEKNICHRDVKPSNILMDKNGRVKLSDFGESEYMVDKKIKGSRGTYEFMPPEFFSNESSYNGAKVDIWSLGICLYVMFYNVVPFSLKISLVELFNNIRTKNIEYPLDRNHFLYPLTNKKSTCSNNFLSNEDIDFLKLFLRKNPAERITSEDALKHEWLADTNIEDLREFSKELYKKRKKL
Sequence of Calcium-dependent protein kinase 1 (Plasmodium falciparum (isolate 3D7)) (P62344 whole entry, looked up): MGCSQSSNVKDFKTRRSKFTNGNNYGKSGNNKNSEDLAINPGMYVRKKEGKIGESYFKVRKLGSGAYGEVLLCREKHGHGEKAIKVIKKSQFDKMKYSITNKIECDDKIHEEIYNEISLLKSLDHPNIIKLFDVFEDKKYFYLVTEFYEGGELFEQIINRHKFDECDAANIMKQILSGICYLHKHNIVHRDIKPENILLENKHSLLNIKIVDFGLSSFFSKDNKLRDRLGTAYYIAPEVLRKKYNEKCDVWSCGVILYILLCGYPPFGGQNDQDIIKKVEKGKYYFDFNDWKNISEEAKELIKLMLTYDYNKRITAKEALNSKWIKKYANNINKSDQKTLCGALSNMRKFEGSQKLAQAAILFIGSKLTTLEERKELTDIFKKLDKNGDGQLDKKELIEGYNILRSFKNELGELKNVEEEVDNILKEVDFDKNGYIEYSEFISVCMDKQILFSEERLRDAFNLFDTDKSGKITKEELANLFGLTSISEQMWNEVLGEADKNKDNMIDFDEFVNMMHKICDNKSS

In general, inhibition refers to the change of the read-out against control, counted positive when it falls. In the case of `COc1cc(C(=O)NC2CC(C)(C)NC(C)(C)C2)ccc1-c1cc2cc(Cl)c(Cl)cc2[nH]1`, the growth inhibition was 31% in assay [1] and 99% (active) in assay [4]. The values for the inhibition in assay [2] and in assay [3] were 41% and 6%, respectively. Besides, the result in assay [5], in assay [6], in assay [7] and in assay [8] was inactive.

As to `CC1(C)CCC(C)(C)c2c1ccc(C1CCN(CCCCNC(=O)c3ccc(-c4ccc(Cl)cc4)cc3)CC1)c2O`, the growth inhibition is 72% (active) in assay [1] and 102% (active) in assay [4]. Also, the inhibition in assay [2] is 100% (active); in assay [3] it was -2%. The result in assay [5], in assay [6], in assay [7] and in assay [8] was inactive.

`O=C(COc1ccccc1)NC1CCN(c2ccnc3cc(Cl)ccc23)C1` (stereo not given): the growth inhibition in assay [1] is 35%; in assay [4], 101% (active). The inhibition was 22% in assay [2] and -5% in assay [3]. The result in assay [5], in assay [6], in assay [7] and in assay [8] was inactive.

Regarding `Cc1ccc(NC(=O)c2ccc(CN3CCCN(CC4CCCCC4)CC3)cc2)cc1`, the growth inhibition is 42% in assay [1] and 93% (active) in assay [4]. Also, the inhibition is 41% in assay [2] and -3% in assay [3]. The result in assay [5], in assay [6], in assay [7] and in assay [8] was inactive.

For `COc1ccc(CNC2CCN(C)CC2)cc1-c1ccc(S(=O)(=O)NCCc2ccccn2)c(C)c1`, the growth inhibition in assay [1] was 91% (active); in assay [4], 96% (active). The inhibition in assay [2] is 7%; in assay [3] it was -2%. Further, the result in assay [5], in assay [6], in assay [7] and in assay [8] was inactive.

`CCN(CCNC(=O)Nc1cc(C(F)(F)F)cc(C(F)(F)F)c1)c1cccc(C)c1`: the growth inhibition in assay [1] is 100% (active); in assay [4] it was 98% (active). Further, the values for the inhibition in assay [2] and in assay [3] were -3% and 4%, respectively. Besides, the result in assay [5], in assay [6], in assay [7] and in assay [8] was inactive.

With `CS(=O)(=O)c1ccc(CCNCc2ccc(-c3ccc(CNC4CCN(Cc5ccccc5)CC4)cc3)nc2)cc1`, the growth inhibition in assay [1] was 100% (active); in assay [4], 101% (active). Moreover, the inhibition in assay [2] was 32%; in assay [3] it was 3%. Further, the result in assay [5], in assay [6], in assay [7] and in assay [8] was inactive.

For `CC1(C)N=C(N)N=C(N)N1OCc1cccs1`, the growth inhibition in assay [1] is -1%; in assay [4], 93% (active). Moreover, the inhibition was 60% (active) in assay [2] and -4% in assay [3]. The outcome in assay [5], in assay [6], in assay [7] and in assay [8] was inactive.

On to `OC(CNCc1cccc(Oc2ccc(Cl)cc2)c1)c1cc(C(F)(F)F)cc(C(F)(F)F)c1` (stereo not given), for which the growth inhibition in assay [1] was 101% (active); in assay [4] it was 99% (active). The inhibition is -4% in assay [2] and 8% in assay [3]. The result in assay [5], in assay [6], in assay [7] and in assay [8] was inactive.

Regarding `COc1ccc2nccc([C@@H](O)CN3CCC(NCc4nc5cc(F)c(F)cc5[nH]4)CC3)c2c1`, the growth inhibition in assay [1] was 36%; in assay [4] it was 96% (active). Besides, the inhibition in assay [2] is 12%; in assay [3] it was -1%. In addition, the outcome in assay [5], in assay [6], in assay [7] and in assay [8] was inactive.

For the compound `COc1ccc(-c2ccc3c(-c4cccc(S(C)(=O)=O)c4)cnc(N)c3c2)cc1`, the growth inhibition in assay [1] is 12%; in assay [4] it was 89% (active). Besides, the inhibition is 41% in assay [2] and 2% in assay [3]. For the same compound, the outcome in assay [5], in assay [6], in assay [7] and in assay [8] was inactive.

In the case of `N#Cc1cccc(NC(=O)C2=C(CCc3ccc4c(c3)OCO4)NC(=O)NC2c2cccc(C#N)c2)c1` (stereo not given), the values for the growth inhibition in assay [1] and in assay [4] were 47% and 96% (active), respectively. In addition, the inhibition is 3% in assay [2] and -1% in assay [3]. Besides, the outcome in assay [5], in assay [6], in assay [7] and in assay [8] was inactive.

With `CCC(C)NC(=O)CN1CN(c2ccccc2)C2(CCN(C(=O)c3ccc(-c4ccccc4)cc3)CC2)C1=O` (stereo not given), the growth inhibition in assay [1] and in assay [4] was 100% (active) throughout. For the same compound, the inhibition was -1% in assay [2] and -2% in assay [3]. Moreover, the outcome in assay [5], in assay [6], in assay [7] and in assay [8] was inactive.

Turning to `O=c1[nH]c(NCCCNCc2cc3c(Cl)cc(Cl)cc3[nH]2)nc2ccccc12`, the results for the growth inhibition in assay [1] and in assay [4] were 4% and 91% (active), respectively. Also, the inhibition in assay [2] is 10%; in assay [3], -3%. The result in assay [5], in assay [6], in assay [7] and in assay [8] was inactive.

Regarding `COc1ccc(C=NNc2cc(C)nc3ccc(OC)cc23)c(OC)c1`, the growth inhibition in assay [1] is 95% (active); in assay [4], 100% (active). In addition, the inhibition is 23% in assay [2] and -5% in assay [3]. Also, the outcome in assay [5], in assay [6], in assay [7] and in assay [8] was inactive.

On to `N=c1c2c(n(Cc3ccccc3)c3c1CCC3)CCCC2`, for which the growth inhibition in assay [1] was 39%; in assay [4], 86% (active). In addition, the inhibition in assay [2] was 4%; in assay [3], -4%. Moreover, the result in assay [5], in assay [6], in assay [7] and in assay [8] was inactive.

On to `COc1cc2c(cc1OC)C(C(=O)c1ccccc1)=NCC2`, for which the growth inhibition was 62% (active) in assay [1] and 85% (active) in assay [4]. Also, the inhibition in assay [2] was 19%; in assay [3] it was 0%. The result in assay [5], in assay [6], in assay [7] and in assay [8] was inactive.

As for `NCC1CCCN1Cc1ccc(-c2cccc(-c3nc4ccc(F)cc4[nH]3)c2)cc1` (stereo not given), the growth inhibition in assay [1] was 31%; in assay [4] it was 100% (active). Moreover, the inhibition in assay [2] was 38%; in assay [3] it was 4%. The result in assay [5], in assay [6], in assay [7] and in assay [8] was inactive.

On to `O=C(Nc1ccc(Cl)cc1)Nc1nc2ccc([N+](=O)[O-])cc2[nH]1`, for which the results for the growth inhibition in assay [1] and in assay [4] were 6% and 101% (active), respectively. The values for the inhibition in assay [2] and in assay [3] were -2% and 3%, respectively. Besides, the result in assay [5], in assay [6], in assay [7] and in assay [8] was inactive.

On to `c1cc(CN2CCC(CCN3CCCCC3)CC2)cc(-c2cccc(-c3nc4ccccc4[nH]3)c2)c1`, for which the growth inhibition in assay [1] was 101% (active); in assay [4], 100% (active). Also, the results for the inhibition in assay [2] and in assay [3] were 95% (active) and -3%, respectively. For the same compound, the outcome in assay [5], in assay [6], in assay [7] and in assay [8] was inactive.
